Source: PubChem BioAssay
GRIN3A LBD mod: modulates the human NR3A ligand-binding domain; NR3A LBD differential scanning fluorimetry, Tm shift; 0% = protein alone, 100% = glycine-bound protein; Tm shift relative to glycine control, % at 25 µM; 340,000 tested, 2.5% active;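 active means melting temperature shift of at least 10% of the positive control shift, at one fixed dose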
MPTP block: inhibitors of mitochondrial permeability transition pore. 360,000 tested, 1.4% active. isolated mouse mitochondria, Ca2+ swelling absorbance, 30 min. inhibition, % at 10 µM;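 active means inhibition of 50% or more, scaled per plate between neutral and stimulator controls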;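 further: 0% = DMSO wells given calcium and 100% = 1 mM EGTA wells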
CRFR2-BP antag: blocks CRF-induced signaling of the CRF-BP/CRF-R2 complex | HEK293 CRF-R2/CRF-BP, CRF-induced calcium fluorescence | inhibition, % at 11.8 µM | 350,000 tested, 0.59% active;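 active means inhibition of the ligand-induced calcium signal above about 50% at the single tested concentration, limit read from the data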
TMEM16A inh: blocks the mouse calcium-activated chloride channel TMEM16A. Q8BHY3. HEK293 TMEM16A/YFP iodide influx fluorescence, ionomycin. normalized B-score (activity score, 25-100; higher = stronger inhibition) at 10 µM. 310,000 tested, 1.2% active. AID 588511;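 active means ratio plate-corrected score three or more library SD toward inhibition, starting fluorescence score within five deviations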;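 further: score derived from kinetic fluorescence span divided by baseline fluorescence per well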
CRFR2-BP ag: CRF-BP/CRF-R2 complex agonism | HEK293 CRF-R2/CRF-BP, calcium dye fluorescence (FLIPR); percent of saturating CRF peptide response | 350,000 tested, 0.46% active | activation, % at 13.2 µM | AID 588473;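 active means activation of at least 50%, plus an integration ratio under a set limit after plate pattern correction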;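 further: plate controls were neutral control wells without compound for no effect and CRF at EC100 for full effect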
ANO1 activ: activates or potentiates the mouse TMEM16A chloride channel; HEK293 TMEM16A/YFP-H148Q/I152L, iodide quench fluorescence; active compounds read low; B-score at 10 µM; 340,000 tested, 0.3% active;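 active means fluorescence-ratio B-score plate-corrected deviation score at least 3 library SD below zero, with starting fluorescence score within 5 deviations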;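 further: channel opened by trigger with iodide after compound preincubation; score built on the fluorescence ratio of max minus min over baseline; more negative score means more quench and so TMEM16A activation or potentiation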
Active calls of the source: *; i = inactive; . = no result shown. Hits are enriched below; roughly 5.1% of the tested compounds scored in any of these assays.

SMILES | GRIN3A LBD mod | MPTP block | CRFR2-BP antag | TMEM16A inh | CRFR2-BP ag | ANO1 activ
O=C(Nc1ccc(Nc2ccccc2)cc1)c1ccc(Br)o1 | 20.7* | 5.5 | -36.1 | i | 3.7 | i
COC(=O)c1cccc(Nc2cc(C)nc(-c3ccccc3O)n2)c1 | 16.8* | 16.4 | 12.2 | i | -0.5 | i
Cc1ccc(SCc2noc(-c3c(C)noc3C)n2)cc1 | -2.1 | 0.5 | 52.3* | i | 0.0 | i
COc1ccc2cc3c(N)nn(C(=O)c4ccc(Cl)c([N+](=O)[O-])c4)c3nc2c1 | 22.0* | 1.2 | 0.1 | i | -0.8 | i
CCOc1ccc(/C=C/C(=O)N(C)CC(=O)Nc2cccc(F)c2)cc1OCC | 2.2 | -0.6 | 21.9 | i | 0.8 | i
O=C(CNC(=O)C1CCCCC1)Nc1ccc(F)c(Cl)c1 | 0.1 | 5.8 | 65.0* | i | 1.2 | i
CCC(=O)N1c2ccc(S(=O)(=O)CCC(=O)Nc3nccs3)cc2CC1C (stereo not drawn) | -2.7 | -0.9 | -18.6 | i | -0.4 | -8.95*
CC(=O)Nc1cc2c(cc1C(C)=O)OCCO2 | 12.5* | -1.3 | -8.1 | i | -1.0 | i
CCCNc1nc2c(c(=O)[nH]c(=O)n2C)n1Cc1cccc(Br)c1 | -4.1 | -0.1 | -27.1 | i | -1.8 | -5.84*
O=C1C[C@@H]2C(=O)N(c3ccccc3)C(=O)[C@@H]2[C@@H]2CN(S(=O)(=O)c3ccccc3)[C@@H](c3ccccc3)[C@H]12 | . | 1.3 | . | . | . | .
C[C@H](CO)N1C[C@H](C)[C@@H](CN(C)C(=O)Nc2ccc(C(F)(F)F)cc2)Oc2ccc(NC(=O)Nc3ccc(C(F)(F)F)cc3)cc2C1=O | 10.1* | -1.0 | -3.0 | . | -0.2 | i
Cc1cc(N2CCC(C)CC2)c(F)cc1[N+](=O)[O-] | 1.4 | -0.2 | -6.6 | i | -1.1 | i
CS(=O)(=O)c1ccc(Cl)c(NC(=O)C2CCCCN2S(=O)(=O)c2ccccc2)c1 (stereo not drawn) | -1.2 | -1.5 | 7.4 | . | -0.3 | i
O=C(NCCc1ccccc1)N1c2ccccc2Sc2ccccc21 | 1.0 | 2.0 | -5.9 | 100* | -1.1 | i
COc1ccc(-c2ccc(CN3C(C)C(=O)N(Cc4cn(Cc5ccco5)nn4)CCS3(=O)=O)cc2)cc1 (stereo not drawn) | . | -0.4 | 69.3* | . | -1.7 | .
COCCCN1C(=O)C(CC(=O)NCc2cccc3ccccc23)CC(C(=O)N(C(C)C)C(C)C)=C1C (stereo not drawn) | . | 0.3 | . | . | . | .
Cc1cc(N/N=C/c2ccc(O)cc2O)nc(-c2ccccc2O)n1 | 35.1* | 4.1 | -25.4 | i | -1.1 | i
O=C(/C=C/c1cc([N+](=O)[O-])ccc1OC(F)F)Nc1cccc2ccccc12 | 13.2* | 5.6 | 16.2 | i | -1.6 | i
O=c1cc(-c2ccc(O)c(O)c2)oc2ccc3ccccc3c12 | 24.9* | 5.0 | -7.4 | . | -0.5 | i
COc1cccc(CNc2ccc(C)c(Cl)c2)c1 | 1.1 | 2.0 | 1.9 | i | 0.4 | i
Cc1nc(NCc2ccco2)c2cn[nH]c2n1 | 0.1 | -0.3 | -4.4 | . | -1.2 | i
Cn1c(N/N=C/c2c[nH]c3ccccc23)nc2ccccc21 | 18.8* | 2.9 | -16.3 | i | -2.4 | i
COc1ccccc1N1CCN(C(=O)C2CCCN(S(=O)(=O)c3ccc4c(c3)CCCN4C(C)=O)C2)CC1 (stereo not drawn) | -0.8 | -0.8 | -5.7 | 25* | -0.5 | i
Cc1nc(-c2cccc(NC(=O)c3ccc(Br)o3)c2)cs1 | 5.4 | -1.1 | -5.3 | i | 0.5 | i
COc1cccc(NC(=O)C2(C)CCN2C(=O)Cc2cccc3ccccc23)c1 (stereo not drawn) | . | 0.1 | . | . | . | .
SMILES | GRIN3A LBD mod | MPTP block | CRFR2-BP antag | TMEM16A inh | CRFR2-BP ag | ANO1 activ
COc1ccc(NC(=O)c2ccc3ccccc3n2)cc1S(=O)(=O)Nc1ccccc1Cl | 16.4* | 0.3 | 5.8 | i | 6.1 | i
Cc1ccc(C)c(Cn2ncc3ccccc32)c1 | 0.8 | -0.3 | 13.5 | i | 0.4 | i
CCOC(=O)CC1C(=O)NCCN1C(=O)c1c(Cl)cccc1Cl (stereo not drawn) | -1.0 | 1.3 | -1.0 | i | -1.3 | i
CCCc1nc(SCC(=O)Nc2ccccc2)c2c(=O)n(C)c(=O)n(C)c2n1 | 0.1 | -1.5 | 0.9 | i | 0.7 | i
O=C(CSc1nc2ncc(Br)cc2[nH]1)c1cccc([N+](=O)[O-])c1 | -4.4 | 14.6 | 18.8 | i | 1.2 | i
COc1cc(NS(=O)(=O)c2ccc(NC(=O)CCC(=O)O)cc2)nc(OC)n1 | -1.0 | -0.1 | -13.5 | i | 1.7 | i
CC(C)OCc1c(C(=O)OC/C(O)=C(\C#N)c2nc3ccccc3[nH]2)oc2ccccc12 | -1.1 | 1.3 | 62.3* | i | 3.6 | i
NC(=O)c1nsc(C(=O)N(c2ccccc2)C(C(=O)NCc2ccc(F)cc2)c2ccc(O)cc2)c1N (stereo not drawn) | -13.7 | 1.8 | -0.3 | i | 0.1 | i
CCOC(=O)c1nnn(CC(=O)N2N=C(c3ccccc3)CC2c2ccccc2)c1C(=O)OCC (stereo not drawn) | -0.3 | 3.6 | 70.9* | i | -0.7 | i
Cc1nn2c(N)c(-c3ccccc3)cnc2c1-c1ccc(Cl)cc1 | 2.7 | 1.7 | 54.4* | i | 1.1 | i
Nc1ccc(C(=O)c2cccs2)cc1[N+](=O)[O-] | -23.8 | -0.9 | -3.7 | i | 2.5 | i
CCN(CC)S(=O)(=O)c1cc(C(=O)Nc2cc(S(=O)(=O)N3CCOCC3)ccc2N2CCN(C)CC2)ccc1C | -1.6 | -2.2 | 9.2 | . | -0.3 | i
N#C/C(=C\c1ccc[nH]1)Sc1nc2ccccc2s1 | -5.2 | 0.5 | 5.8 | i | 0.6 | i
COCc1c(C(=O)N/N=C/c2cccc3ccccc23)nnn1-c1nonc1N | 30.7* | -0.3 | 19.7 | i | 1.6 | i
Cc1cc(C)c(S(=O)(=O)NCCc2ccncc2)c(C)c1 | -1.0 | 0.1 | 17.7 | i | 0.5 | i
Cc1cccc(OCC(=O)NCC(=O)N/N=C/c2cc(Br)cc(Br)c2O)c1 | 17.1* | -0.3 | -7.3 | i | 6.6 | i
CCOC(=O)c1ccc(NC(=O)CC2S/C(=N/N=C/c3c[nH]c4ccccc34)NC2=O)cc1 (stereo not drawn) | 29.1* | 1.0 | -36.7 | i | -0.6 | i
COc1ccc(C#Cc2c(-c3ccccc3)n(-c3ccccc3)c3ccc(CO)cc23)cc1 | -2.7 | 2.7 | 117.8* | . | 1.9 | i
COc1ccc(OC)c(-c2csc(NC(=O)CSc3ccc(Br)cc3)n2)c1 | 19.5* | 39.4 | 16.8 | i | 6.4 | i
